The whole screen tested about 4,100 compounds, of which about 1,600 (39%) were called active. Another 25% or so got no clear call; they are omitted. The call rests on the fitted dose curve; in most records, active means well fitted inhibition curve with a large enough effect; inconclusive means small, poorly fitted or top-dose-only effect; inactive means no such curve, though single readings can be large or run the other way. The list shows a part of the results. Entries that show only a call come without a potency.
Potency means the concentration at half of the fitted maximal effect.

This assay is described as follows: qHTS Validation assay for Inhibitors of Plasmodium falciparum Dd2 growth in vitro. Further: nearly all actives have a fitted effect of over 70% in size. The conditions noted are these: P. falciparum Dd2 in RBCs, SYBR Green growth, 72 h; series mostly up to 28.7 µM. The essentials: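 P. falciparum Dd2-infected red blood cells (2.5% hematocrit, 0.3% parasitemia) grown 72 h at 37 °C under 5% O2 with compounds in a titration, 29 uM to 0.5 nM final. Growth read as SYBR Green-1 fluorescence after ~16 h lysis; artesunate 300 nM as positive control.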
(In general: qHTS replaces the single test concentration by a dilution series.)
For the molecule `O=C(c1ccco1)N1CCC(Oc2ccccc2-c2nc(-c3ccccc3)no2)C1` (stereo unspecified), the Potency result is “inactive”.

Turning to `Nc1ncnc2c1ncn2[C@H]1O[C@@H](CNS(=O)(=O)NC(=O)c2cccc(-c3noc(-c4ccccc4F)n3)c2)[C@H](O)[C@@H]1O`, the Potency entry is “inactive”.

For `CCO[C@H]1CN(C(=O)CCc2nc3c(C)c(C)ccc3[nH]2)C[C@@H]1O`, the Potency result was “inactive”.

As to `CCn1cc(C(=O)N2CCN(c3ccccc3)CC2)c(=O)c2cc(S(=O)(=O)N(C)C3CCCCC3)ccc21`, the Potency entry was “inactive”.

Take `O=C(c1nc(-c2cccc(C(F)(F)F)c2)c2cnccn12)N1CCCC1`: the Potency was 10.6 µM (active).

With `CCOC(=O)c1sc(NC(=O)C2c3ccccc3Oc3ccccc32)c(C(=O)OCC)c1C`, the Potency is 2.66 µM (active).

On to `CC(=O)Nc1ccc(NC(=O)Cn2ccn3nc4c(c3c2=O)CCCCC4)cc1`, for which the Potency result is “inactive”.

Consider `Cc1ccc(C(=O)c2cc(C)sc2NC(=O)CN2CCN(C(=O)c3ccco3)CC2)cc1`, for which the Potency was 7.5 µM (active).

Regarding `CCN1CCN(c2cc(C)c3cc(NC(=O)c4cccc(Cl)c4)ccc3n2)CC1`, the Potency was 4.73 µM (active).

For the molecule `O=C(O)C[C@@H]1CCN(C(=O)C2CCCCC2)C[C@@H]1CCN1CCOCC1`, the Potency result is “inactive”.

In the case of `CCN(CC)CCNC(=O)c1cn(CC)c2ccc(S(=O)(=O)N3CCOCC3)cc2c1=O`, the Potency entry was “inactive”.

On to `O=C(NCCc1ccncc1)c1ccc(-c2nnc3ccc(NC(=O)C4CCC4)cn23)cc1`, for which the Potency was 2.99 µM (active).

Consider `COC(=O)c1cc(NC(=O)CC2C(=O)OCCN2Cc2ccccc2)cc(C(=O)OC)c1` (stereo unspecified), for which the Potency result is “inactive”.

Consider `O=C1NCCCCCCN(C(=O)c2cnccn2)[C@H]2CCCC[C@@H]12`, for which the Potency result is “inactive”.

For the molecule `N=c1ccn(Cc2ccc(Cl)c(Cl)c2)cc1`, the Potency was 6.68 µM (active).

Turning to `CC(C)C(=O)OCC(=O)[C@@]12O[C@H](C3CCCCC3)O[C@@H]1C[C@H]1[C@@H]3CCC4=CC(=O)C=C[C@]4(C)[C@H]3[C@@H](O)C[C@@]12C`, the Potency is 2.66 µM (active).

Take `COc1cncc(Nc2ncc(-c3c(C)noc3C)c3c2OCC3)c1`: the Potency entry is “inactive”.

Take `S=c1[nH]cc(-c2ccc(Cl)cc2)n1-c1ccccc1`: the Potency result is “inactive”.

Consider `CCOc1ccccc1NC(=O)Cn1c(-c2ccccc2)nc(C)cc1=O`, for which the Potency entry is “inactive”.

For the molecule `COCCN1CC2(CCCN(Cc3cc(C(C)(C)C)n[nH]3)C2)CCC1=O` (stereo unspecified), the Potency entry was “inactive”.

With `COc1ccccc1N1CCN([C@H]2[C@@H]3OC[C@@H](O3)[C@@H](NCc3ccc(-c4ccccc4)cc3)[C@@H]2O)CC1`, the Potency was 15 µM (active).

`COc1ccc(C(=O)N2CCC3(CC2)CC(O)CCO3)c(OC)c1` (stereo unspecified): the Potency entry is “inactive”.

`CC(C)c1nc2c(c(-c3ccc(O)cc3)n1)CCN(Cc1ccccc1C(F)(F)F)CC2`: the Potency was 4.73 µM (active).

Take `CNC(=O)[C@@H]1CN(C(=O)c2c[nH]c3ccccc23)C[C@H]1COC`: the Potency result is “inactive”.

With `Cc1noc(C)c1-c1nccc2c(=O)cc(N(C)c3ccccc3)oc12`, the Potency is 17.2 µM (active).

With `Cc1ccc(-c2nnc(Nc3ccc(O)cc3)c3ccccc23)cc1S(=O)(=O)N1CCN(C)CC1`, the Potency was 6.68 µM (active).

In the case of `COc1ccccc1NC(=O)C(=O)NCCc1csc(-c2cccc(F)c2)n1`, the Potency result was “inactive”.

With `COc1cc2nc(NCCC(C)C)n3nc(-c4ccccc4)nc3c2cc1OC`, the Potency was 0.422 µM (active).

Consider `Cc1ccc(C2Cn3nnc(-c4noc(-c5n[nH]c6c5CCCC6)n4)c3CO2)cc1` (stereo unspecified), for which the Potency is 13.3 µM (active).

In the case of `CCc1cc2c(Sc3nc4ccccc4s3)ncnc2s1`, the Potency was 1.5 µM (active).

As to `O=C(CCS(=O)(=O)c1cc(Br)cc2c1N(C(=O)C1CC1)CC2)Nc1ccc(C(F)(F)F)cc1`, the Potency was 1.33 µM (active).

Regarding `CC1CCN(C(=O)CSc2nnc3c(n2)[nH]c2ccc(F)cc23)CC1`, the Potency result was “inactive”.

`CC(C)[C@@H]1CN(S(=O)(=O)c2ccc(Cl)cc2Cl)C[C@H]1N(C)C`: the Potency is 6.68 µM (active).

Regarding `Cc1cc(C)n(-c2nc3cc(Cl)ccc3nc2N2CCN(c3ccccc3F)CC2)n1`, the Potency result was “inactive”.

Consider `O=C(NCc1ccc(C(F)(F)F)cc1F)[C@H]1CCC[C@@H](O)C1`, for which the Potency entry is “inactive”.

Consider `O=C(c1ccco1)c1cn(CCOc2ccc(F)cc2)c2ccccc12`, for which the Potency is 6.68 µM (active).

Turning to `COC(=O)c1cnn(-c2ccc(C(=O)Nc3ccc(OC(F)(F)F)cc3)cc2)c1N`, the Potency is 4.73 µM (active).

For the molecule `Cc1ncc2n1C(=O)N(C1CCN(Cc3ccnn3C)CC1)C2`, the Potency result was “inactive”.

With `COC(=O)c1[nH]c2cccc(Cl)c2c1NC(=O)CN1CCCCC1C` (stereo unspecified), the Potency result is “inactive”.

Consider `Cc1ccc(N(C)C2=NC(=O)CS2)cc1Cl`, for which the Potency is 9.44 µM (active).

As to `CN(C)c1nc2c(c(=O)[nH]1)CCN(Cc1ccc(Br)cc1)CC2`, the Potency was 13.3 µM (active).

Take `CC[C@@]1(O)CCN(C(=O)c2cccc(-c3cccc(OC)c3)c2)C[C@H]1O`: the Potency entry is “inactive”.

Regarding `O[C@]1(c2ccccc2)CCN(Cc2ccncc2)C[C@H]1N1CCCC1`, the Potency was 9.44 µM (active).

With `CCC(=O)N1CCc2cc(S(=O)(=O)CCC(=O)NCc3ccc(OC)cc3)ccc21`, the Potency result was “inactive”.

As for `Cc1ccsc1C(=O)N1CC(Oc2ccc(-c3nc(-c4ccccc4)no3)cc2)C1`, the Potency result is “inactive”.

As to `Cc1cccc(NC2=C(NC(=O)c3ccccc3)C(=O)c3ccccc3C2=O)c1`, the Potency was 0.944 µM (active).

Turning to `O=C(NCCc1c[nH]c2ccccc12)[C@@H]1C[C@H]2C(=O)NCCCCCCN(C(=O)c3ccco3)[C@H]2C1`, the Potency was 10.6 µM (active).

For `CCC(C)NC(=O)CSc1nc2cc3c(cc2c(=O)n1CCCC(=O)NCc1ccc2c(c1)OCO2)OCO3` (stereo unspecified), the Potency entry is “inactive”.

As to `c1ccc(-c2nc(NCc3ccco3)c3ccccc3n2)nc1`, the Potency is 5.96 µM (active).

`CC(C)N1C(=S)N(Cc2ccco2)C(=O)C1CC(=O)Nc1ccccc1` (stereo unspecified): the Potency was 1.68 µM (active).

Turning to `COc1cc(NC(=O)c2cc([N+](=O)[O-])ccc2NC(=O)CNC2CCCCC2C)cc(OC)c1` (stereo unspecified), the Potency was 5.96 µM (active).

For `O=C(Cc1ccccc1)N1CCCC2(CC(c3ccccn3)=NO2)C1` (stereo unspecified), the Potency result is “inactive”.

`CCCc1noc(-c2cn(C3CCN(C(=O)Cc4cccc(F)c4)CC3)nn2)n1`: the Potency result was “inactive”.

In the case of `COc1cccc(-c2cc3c(=O)n(CCNC(=O)COc4ccc(F)cc4)ccn3n2)c1`, the Potency entry was “inactive”.

Take `c1ccc2cc3c(NCCN4CCOCC4)ccnc3cc2c1`: the Potency was 1.68 µM (active).

As for `Cc1oc2ccc(O)c(CN(C)Cc3ccccc3)c2c1C(=O)Nc1ccccc1`, the Potency was 2.37 µM (active).

Turning to `COc1ccc(C)cc1NC(=O)N1c2ccccc2CC1c1nc(C2CC2)no1` (stereo unspecified), the Potency entry was “inactive”.

As for `CCNc1ncnc2sc3c(c12)CCN(Cc1ccc[nH]1)C3`, the Potency result was “inactive”.

With `CN(C(=O)CSc1nc2ccc(NC(=O)CCc3ccccc3)cc2s1)c1ccccc1`, the Potency is 13.3 µM (active).

As for `CC(C)c1noc(-c2cn(C3CCCN(C(=O)c4ccc(N(C)C)cc4)C3)nn2)n1` (stereo unspecified), the Potency entry is “inactive”.

With `COc1cc(CN2Cc3ccccc3C2)ccc1OCC(O)CN1CCOCC1` (stereo unspecified), the Potency entry was “inactive”.

In the case of `Cc1ccc(OCc2nc(C3CN(C(=O)c4ccc5nc[nH]c5c4)C3)no2)cc1`, the Potency result was “inactive”.

Turning to `COc1ccc(-c2cn3c(n2)sc2cc(C(=O)NCCCN4CCCCC4)ccc23)cc1`, the Potency was 4.73 µM (active).

For `CN1C(=O)c2cncnc2OCC1CNC(=O)Cc1cccs1` (stereo unspecified), the Potency entry was “inactive”.

Take `CCCn1c(=N)c(C(=O)NC2CCCCC2)cc2c(=O)n3cc(C)ccc3nc21`: the Potency entry is “inactive”.

Take `CC(C)C[C@H]1NC(=O)[C@@H]2C[C@@H](NC(=O)CS(=O)(=O)c3ccccc3)CCN2C1=O`: the Potency result was “inactive”.

Take `Cc1ccc(C)c(N2CCN(CCCNC(=O)c3cnn(-c4ccc(F)cc4)c3C3CCN(C(=O)OC(C)(C)C)CC3)CC2)c1`: the Potency was 2.66 µM (active).

For `CC(C)OCCCNc1sc(S(=O)(=O)c2ccccc2)nc1S(=O)(=O)c1ccc(Cl)cc1`, the Potency is 0.266 µM (active).

Regarding `COc1ccc(C2CC(c3cccs3)=NN2C(=O)c2ccc(Br)o2)cc1` (stereo unspecified), the Potency is 5.31 µM (active).

Consider `CC(C)(C)OC(=O)N1CCC(c2c(C(=O)NCCN3CCC(Cc4ccccc4)CC3)cnn2-c2ccc(F)cc2)CC1`, for which the Potency was 5.31 µM (active).

Turning to `COc1cccc(C(=O)N2CCc3nc(C4CC4)nc(-c4ccc(Cl)cc4)c3C2)c1`, the Potency result was “inactive”.

Take `O=C(NN1C(=O)C2C(C1=O)C1C=CC2C12CC2)c1cccnc1` (stereo unspecified): the Potency entry was “inactive”.

As to `CCCCn1c2ccccc2c2nnc(SCC(=O)Nc3ccc(NC(C)=O)cc3)nc21`, the Potency entry was “inactive”.

Regarding `COc1ccc(C2=NOC3(CCN([S+](=O)([O-])c4cccc(OC)c4)C3)C2)cc1` (stereo unspecified), the Potency entry was “inactive”.

Consider `CCCN1CCC2(CCN(C(=O)c3cccc(Cl)c3)CC2)Oc2ccccc21`, for which the Potency entry is “inactive”.

On to `CC1=C[C@@H](CNC2CC2)[C@H](C(C)C)C[C@H]1Cc1nnc(-c2ccc(C)cc2)o1`, for which the Potency was 17.2 µM (active).

Regarding `COc1cccc(S(=O)(=O)N2C[C@@H](Oc3ccccc3)C[C@@H]2C(=O)N2CCOCC2)c1`, the Potency result is “inactive”.

Regarding `COc1ccc(-c2nc3scc(CCNC(=O)c4cccc(Br)c4)n3n2)cc1`, the Potency result was “inactive”.

Take `O=C(Nc1ccccc1O)c1ccc(NC(=O)C2CC2)cc1`: the Potency is 4.73 µM (active).

Take `CSc1cccc(Nc2nc3c(S(=O)(=O)c4ccccc4)nnn3c3ccc(Cl)cc23)c1`: the Potency was 1.88 µM (active).

Regarding `Cc1cc(N2CCN(C)CC2)nc2ccc(NC(=O)c3ccc(Br)o3)cc12`, the Potency is 6.68 µM (active).

In the case of `COC(=O)[C@@H]1Cc2ncn(C(C)C)c2CN1S(=O)(=O)c1cccc(C(F)(F)F)c1`, the Potency result is “inactive”.

Turning to `COc1cccc(Nc2ccc3c(n2)C(C)(C(=O)NC2CCN(C)CC2)CN(C)C3)c1` (stereo unspecified), the Potency is 17.2 µM (active).

Regarding `Cc1cccc(CNC(=O)Cn2nc(C)c3nn(-c4ccc(Cl)cc4)c(C)c3c2=O)c1`, the Potency result was “inactive”.

Regarding `COc1ccc(CCn2c(=N)c(C(=O)NCCN3CCOCC3)cc3c(=O)n4cccc(C)c4nc32)cc1OC`, the Potency was 13.3 µM (active).

On to `O=C(NC(c1ccccc1)c1cc(Cl)c2cccnc2c1O)c1cccnc1` (stereo unspecified), for which the Potency was 7.5 µM (active).

Turning to `O=C(CSc1nccn1-c1cccc(Cl)c1)NO`, the Potency entry is “inactive”.

With `CC(C)(C)CN[C@H]1C[C@@H](Cc2cc(CN3CCOCC3)on2)C1(C)C`, the Potency entry was “inactive”.

For `COc1ccc(-c2cc3c(=O)n(CCNC(=O)c4cc(OC)cc(OC)c4)ccn3n2)cc1`, the Potency result was “inactive”.

Turning to `O[C@]1(c2ccccc2)CCN(Cc2ccco2)C[C@H]1N1CCCC1`, the Potency is 8.41 µM (active).

Turning to `O=C(NCc1nc(-c2ncccn2)no1)c1csc(-c2cccs2)n1`, the Potency entry was “inactive”.

Regarding `CCOC(=O)c1c(C)[nH]c(C(=O)CSc2nnc(C3CC3)n2N)c1C`, the Potency was 1.5 µM (active).

For the molecule `Cc1nc2ccc(NC(=O)c3cc(S(=O)(=O)N(C)c4ccccc4)ccc3Cl)cc2s1`, the Potency was 0.842 µM (active).

As for `COc1ccc(-c2noc(CCCC(=O)O)n2)cc1`, the Potency entry is “inactive”.

`CC(C)(C)OC(=O)N1CCC(c2c(C(=O)NCCN3CCc4ccccc4C3)cnn2-c2ccc(F)cc2F)CC1`: the Potency was 5.31 µM (active).

In the case of `COc1ccc(-c2cc(-c3ccc(N4CCOCC4)nc3)cn3cncc23)cc1`, the Potency was 7.69 µM (active).

Values taken from PubChem BioAssay AID1347416 (National Center for Advancing Translational Sciences (NCATS), 2020).
